From the supplement of paper PMC7156485
“And” between values parts separate entries of the source, which are not always exact repeats. Equal entries are not always repeated. ± gives the standard deviation of the averaged measurements.

Columns and labels:
Settings in all cases: concentration: 10 µM; 24 h
HCC1569 [1] = assay: cell number relative to DMSO (% of DMSO); higher = more cells (less growth inhibition / toxicity)
In short: (§1)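 H1.0 nuclear intensity or cell number is expressed as percent of the plate control, with the median of replicates taken. HCC1569 and TDF cells were treated with compounds at 10 µM for 24 h at 37 °C, in triplicate, then fixed and immunostained for H1.0 with DAPI as a nuclear stain. HCC1569 values were smoothed to correct for positional effects.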

TDF [2] = assay: as above
In short: as §1

TDF [3] = assay: H1.0 immunofluorescence intensity relative to DMSO (% of DMSO); higher = stronger H1.0 induction, active = 120 or more
In short: as §1

HCC1569 [4] = assay: H1.0 immunofluorescence intensity relative to DMSO (% of DMSO); higher = stronger H1.0 induction, active = 140 or more
In short: as §1
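Throughout, for H1.0 immunofluorescence intensity relative to DMSO: TDF is a line of transformed human dermal fibroblasts of mesenchymal origin.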
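Throughout, for cell number relative to DMSO: TDF denotes transformed human dermal fibroblasts of mesenchymal origin.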

| SMILES | cell number (HCC1569 [1]) | cell number (TDF [2]) | H1.0 immunofluorescence intensity (TDF [3]) | H1.0 immunofluorescence intensity (HCC1569 [4]) |
| --- | --- | --- | --- | --- |
| N#CC(=C(N)Sc1ccccc1N)C(C#N)=C(N)Sc1ccccc1N | 102 and 101 | 95.9 and 96.9 | 94 (inactive) and 88.9 (inactive) | 108 (inactive) and 98.1 (inactive) |
| COC(=O)c1c(-c2cc(OC)c(OC)c(OC)c2)c2ccc(OCc3ccccn3)cc2c(=O)n1-c1ccc(N)cc1.O=S(=O)(O)O | 100 | 113 | 95.1 (inactive) | 102 (inactive) |
| Ic1cccc(CSc2nnc(-c3ccncc3)o2)c1 [GSK-3b Inhibitor II] | 93.5 | 106 | 102 (inactive) | 117 (inactive) |
| CCCCCCCCCCCCCC=CC(O)C(CO)NC(C)=O (stereo not drawn) [C2 Ceramide] | 101 | 107 | 94.8 (inactive) | 102 (inactive) |
| Cc1c(C)c2c(c(C)c1O)CCC(C)(COc1ccc(CC3SC(=O)NC3=O)cc1)O2 (stereo not drawn) [Troglitazone] | 99.8 | 93.8 | 101 (inactive) | 103 (inactive) |
| COc1cc2nc(N3CCN(C(=O)C4=CC5C=CC4CC5)CC3)nc(N)c2cc1OC (stereo not drawn) [Prazobind] | 101 | 102 | 95.3 (inactive) | 93.2 (inactive) |
| CC1CCC2C(C)(CO)C(O)CCC2(C)C12CCC(CO)(CCO)O2 (stereo not drawn) [Lagochiline] | 98.2 | 99.8 | 97 (inactive) | 100 (inactive) |
| NC(=O)c1ncn(C2OC(CO)C(O)C2O)n1 (stereo not drawn) [Ribavirin] | 97.5 ± 3 | 105 ± 3.3 | 94.5 (inactive) | 112 (inactive) |
| COc1cc(C2c3cc4c(cc3C(OC3OC5COC(C)OC5C(O)C3O)C3COC(=O)C23)OCO4)cc(OC)c1O (stereo not drawn) [Etoposide] | 74.1 ± 1.6 | 42.1 ± 4.8 | 125 (active) | 95.1 (inactive) |
| Nc1ncnc2c1ncn2C1OC(CO)C(O)C1O (stereo not drawn) [Adenosine] | 107 | 109 | 92.7 (inactive) | 93.6 (inactive) |
| CNC(C)C1CCC(N)C(OC2C(N)CC(N)C(OC3OCC(C)(O)C(NC)C3O)C2O)O1 (stereo not drawn) [Gentamycin] | 100 | 95.4 | 95 (inactive) | 117 (inactive) |
| CN1CCN(C2Cc3ccccc3Sc3ccc(Cl)cc32)CC1.O=C(O)C=CC(=O)O (stereo not drawn) [Clorotepine maleate] | 98.5 | 102 | 106 (inactive) | 118 (inactive) |
| CC(C)CCCC(C)C1CCC2C3CCC4=CC(N=O)CCC4(C)C3CCC12C [(20S)-cholest-4-en-3-one oxime] | 99.4 | 110 | 90.2 (inactive) | 101 (inactive) |
| CC1(C)CCC(NC(=O)C(N)CCC(=O)O)CC1 (stereo not drawn) | 103 | 111 | 85.3 (inactive) | 91.7 (inactive) |
| Nc1cc(=O)nc(N)[nH]1 [2,6-Diamino-4-pyrimidinone] | 99.3 | 104 | 93.6 (inactive) | 97.1 (inactive) |
| CN(C)c1ccc(C=C2C(=O)Nc3ccccc32)cc1 | 95.9 and 109 and 98.8 | 86.6 and 102 and 98.2 | 97 (inactive) and 108 (inactive) and 101 (inactive) | 114 (inactive) and 102 (inactive) and 125 (inactive) |
| CC(CCC(=O)NCCS(=O)(=O)O)C1CCC2C3C(O)CC4CC(O)CCC4(C)C3CC(O)C12C (stereo not drawn) [Taurocholic acid] | 101 | 104 | 97.8 (inactive) | 111 (inactive) |
| Oc1cc2c(c(Cl)c1O)CCNCC2c1ccccc1 (stereo not drawn) | 99.5 | 87.8 | 85.5 (inactive) | 105 (inactive) |
| Cl.NC1C=CC=C(C(=O)O)C1 (stereo not drawn) [Gabaculine hydrochloride] | 103 | 108 | 102 (inactive) | 105 (inactive) |
| CC(C=Cc1cccc(Oc2ccc(F)cc2)c1)N(O)C(N)=O (stereo not drawn) | 102 | 101 | 102 (inactive) | 89.2 (inactive) |
| CS(=O)(=O)O.Cc1ccc(NC(=O)c2ccc(CN3CCN(C)CC3)cc2)cc1Nc1nccc(-c2cccnc2)n1 [Imatinib] | 93.4 | 95.8 | 107 (inactive) | 127 (inactive) |
| CC(=O)OC1(C(C)=O)CCC2C3CC(C)C4=CC(=O)CCC4(C)C3CCC21C (stereo not drawn) [Medroxyprogesterone 17-Acetate] | 105 | 112 | 102 (inactive) | 89.3 (inactive) |
| CN(C)C(N)=NCCCC(N)C(=O)O.Cl (stereo not drawn) [N^G,N^G-Dimethylarginine hydrochloride] | 104 | 96.5 | 91.6 (inactive) | 94.5 (inactive) |
| CCN(CC)CCNC(=O)c1ccc(N)cc1.Cl [Procainamide.HCl] | 108 | 101 | 91.2 (inactive) | 101 (inactive) |

| SMILES | cell number (HCC1569 [1]) | cell number (TDF [2]) | H1.0 immunofluorescence intensity (TDF [3]) | H1.0 immunofluorescence intensity (HCC1569 [4]) |
| --- | --- | --- | --- | --- |
| C[C@H](c1ccc(F)cc1CCCC(=O)O)N(c1cc(F)ccc1F)S(=O)(=O)c1ccc(Cl)cc1 | 99.7 | 90.2 | 94.6 (inactive) | 111 (inactive) |
| CSc1ccc(C(=O)c2[nH]c(=O)[nH]c2C)cc1 [Enoximone] | 107 | 109 | 96.3 (inactive) | 105 (inactive) |
| CCN1CCCC1CNC(=O)c1cc(S(=O)(=O)CC)c(N)cc1OC (stereo not drawn) [Amisulpride] | 107 | 84.5 | 104 (inactive) | 96.7 (inactive) |
| O=C1C=CC(=C2NC(c3ccncc3)=C(c3ccc(F)cc3)N2)C=C1 | 79.5 and 79.7 | 95.1 and 96.9 | 97.7 (inactive) and 97.1 (inactive) | 125 (inactive) and 124 (inactive) |
| N#CC(=Cc1ccc(O)c(O)c1)C(=O)NCCCNC(=O)C(C#N)=Cc1ccc(O)c(O)c1 [Tyrphostin AG 537] | 101 | 101 | 94 (inactive) | 99.6 (inactive) |
| CC12C=CC(=O)C=C1CCC1C2=CCC2(C)C(C(=O)CN3CCN(c4cc(N5CCCC5)nc(N5CCCC5)n4)CC3)CCC12.O=C(O)C=CC(=O)O (stereo not drawn) | 91.7 and 96.8 | 93.4 and 95.2 | 95.3 (inactive) and 98.1 (inactive) | 98 (inactive) and 96.5 (inactive) |
| CC(N)=NCc1cccc(CN)c1.Cl.Cl [1400W dihydrochloride] | 101 | 119 | 90.6 (inactive) | 109 (inactive) |
| CCN1CCCC1CNC(=O)c1c(OC)ccc(I)c1O (stereo not drawn) | 106 | 91 | 96.7 (inactive) | 88.1 (inactive) |
| CCCCOC(=O)NS(=O)(=O)c1sc(CC(C)C)cc1-c1ccc(Cn2c(CC)nc3c(C)cc(C)nc32)cc1 | 99.7 | 106 | 84.8 (inactive) | 100 (inactive) |
| COCc1c(C(C)C)nc(C(C)C)c(C=CC(O)CC(O)CC(=O)O)c1-c1ccc(F)cc1 (stereo not drawn) [Cerivastatin] | 97.3 | 39 | 166 (active) | 98.3 (inactive) |
| O=C1c2ccc(O)cc2OC(c2cc(O)c(O)c(O)c2)C1O (stereo not drawn) [Dihydrorobinetine] | 102 | 106 | 95.3 (inactive) | 95.3 (inactive) |
| CCn1cc(C(=O)O)c(=O)c2ccc(Cc3ccccc3)nc21 [Amfonelic acid] | 101 | 94.6 | 92.2 (inactive) | 95.4 (inactive) |
| COC(C(=O)C(O)C(C)O)C1Cc2cc3cc(OC4CC(OC5CC(O)C(O)C(C)O5)C(O)C(C)O4)c(C)c(O)c3c(O)c2C(=O)C1OC1CC(OC2CC(OC3CC(C)(O)C(O)C(C)O3)C(O)C(C)O2)C(O)C(C)O1 (stereo not drawn) [Plicamycin] | 60.8 | 36 | 103 (inactive) | 126 (inactive) |
| O=c1cc(N2CCOCC2)oc2c1ccc1ccccc12 [NU 7026 - 2-(4-Morpholinyl)-4H-naphthol[1,2-b]pyran-4-one] | 96 | 106 | 94 (inactive) | 105 (inactive) |
| CCC1(O)CC2CN(CCc3c([nH]c4ccccc34)C(C(=O)OC)(c3cc4c(cc3OC)N(C)C3C(O)(C(N)=O)C(O)C5(CC)C=CCN6CCC43C65)C2)C1.O=S(=O)(O)O (stereo not drawn) [Vindesine sulfate] | 55.4 | 8.86 | 155 (active) | 179 (active) |
| Nc1nc(Cl)nc2c1ncn2C1OC(CO)C(O)C1F (stereo not drawn) [Clofarabine] | 90.6 | 45.3 | 119 (inactive) | 93.5 (inactive) |
| CC(C)(Oc1ccc(CCNC(=O)c2ccc(Cl)cc2)cc1)C(=O)O [Bezafibrate] | 98.4 | 105 | 97.9 (inactive) | 105 (inactive) |
| CC(C)(ON=C(C(=O)NC1C(=O)N2C(C(=O)[O-])=C(C[n+]3ccccc3)CSC12)c1csc(N)n1)C(=O)O (stereo not drawn) [Ceftazidime] | 103 | 103 | 90.2 (inactive) | 108 (inactive) |
| CCCCC(=O)O[C@]1(C(=O)CO)[C@@H](C)C[C@H]2[C@@H]3CCC4=CC(=O)C=C[C@]4(C)[C@@]3(F)[C@@H](O)C[C@@]21C | 96.4 | 106 | 87.6 (inactive) | 103 (inactive) |
| Cl.O=C1NCC2(CCN(CCc3ccccc3)CC2)O1 [Fenspiride hydrochloride] | 98.2 | 105 | 93.2 (inactive) | 91 (inactive) |
| CCOC(=O)CCNc1cc(N2CCc3ccccc3CC2)nc(-c2ccccn2)n1 | 78.8 | 20.8 | 171 (active) | 113 (inactive) |
| COc1ccc(-c2nn3c(-c4ccccn4)nnc3s2)cc1OC | 98 | 103 | 97.3 (inactive) | 111 (inactive) |
| Br.CN=c1nc(-c2ccccc2)n(-c2ccccc2)s1 | 97.5 | 107 | 90.9 (inactive) | 111 (inactive) |
